For 4 compounds, AC50 and outcome results are on record in PubChem BioAssay (EPA / NIEHS).

Each structure is given as a SMILES string. Where “and” joins values, the source holds several entries; their conditions need not be identical. Identical values can stand only once. Inconclusive results are not listed. The source holds several records for some structures; these can differ, active in one and inactive in another. Calls of active or inactive are those of the source. How the source made its calls: active means hit-call score of the fitted dose curve at least 0.9, where 1 is the maximum; inconclusive means response in the unintended direction; inactive means score below 0.9.

For orientation: AC50 means the concentration giving half of the maximal activity seen.

Chain of rat Vasopressin 1 Receptor (V1), Avpr1a (gene 25107) (P30560 whole entry, looked up): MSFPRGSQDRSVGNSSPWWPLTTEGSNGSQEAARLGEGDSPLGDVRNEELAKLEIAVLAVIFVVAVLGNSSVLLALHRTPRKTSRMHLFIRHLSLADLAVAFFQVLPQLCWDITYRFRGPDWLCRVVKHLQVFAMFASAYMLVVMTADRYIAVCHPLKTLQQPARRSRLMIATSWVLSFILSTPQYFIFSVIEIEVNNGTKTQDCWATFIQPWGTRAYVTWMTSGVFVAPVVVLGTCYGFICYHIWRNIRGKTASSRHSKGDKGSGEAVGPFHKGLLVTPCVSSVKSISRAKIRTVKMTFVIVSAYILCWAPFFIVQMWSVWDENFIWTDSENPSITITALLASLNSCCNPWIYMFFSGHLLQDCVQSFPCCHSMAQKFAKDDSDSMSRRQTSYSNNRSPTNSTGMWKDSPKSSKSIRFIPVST

In this experiment the target is rat Vasopressin 1 Receptor (V1), Avpr1a (gene 25107) (UniProt P30560). In words: NVS_GPCR_rV1: NovaScreen (NVS) G Protein-Coupled Receptor Assay for rat Vasopressin 1 Receptor (V1) (AID 2283316). The method in brief:
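Radioligand binding on rat liver membranes, 1.5 h incubation, filter-based scintillation counting. Single 25 uM screen in duplicate; chemicals meeting threshold (e.g. 30% inhibition) run in concentration-response up to 50 uM.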
`Oc1cc(Cl)ccc1Oc1ccc(Cl)cc1Cl`: the AC50 was 3.23 µM (active) and 12.1 µM (active).
The same measure, in the same setting: then `CC(C)(C)C(O)C(Oc1ccc(Cl)cc1)n1cncn1` (stereo not given), with 3.04 µM (active) and 27.7 µM (active); and `CCCN(CCOc1c(Cl)cc(Cl)cc1Cl)C(=O)n1ccnc1`, with 6.02 µM (active).
As to `Oc1ccc(Cl)cc1Cc1ccccc1`, the half-maximal activity concentration (AC50) is 7.33 µM (active) and the compound was called inactive.
